KB-V1 MDR tox: qHTS assay for MDR1-selective chemotherapeutics: Primary screen using the drug-selected MDR subline cells KB-V1. KB-V1 MDR cells viability, CellTiter-Glo, 72 h. Potency, µM (doses to about 46.1 µM), most hits filed as cytotoxic. AID 1347076, 2019. actives 3.4% (n = 400,000); also: nearly all actives have a fitted effect of over 60% in size
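Compound-treated KB-V1 multidrug-resistant cells, 72 h, 37 degrees C; viability by CellTiter-Glo. Fitted qHTS curves give the values.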
KB-3-1 tox: qHTS assay for MDR1-selective chemotherapeutics: Primary screen using the parental adenocarcinoma cell KB-3-1; KB-3-1 viability, CellTiter-Glo ATP luminescence, 72 h; Potency, µM (doses to about 46.1 µM), usual class: cytotoxic; actives 1.4% (n = 400,000); also: nearly all actives have a fitted effect of over 60% in size
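72 h, 37 °C compound treatment of KB-3-1 parental cells; CellTiter-Glo added, 10 min, luminescence read. Data corrected against DMSO-only plates and normalized before curve fitting.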
MCF10A rereplic: A quantitative high throughput screen for small molecules that induce DNA re-replication in MCF 10a normal breast cells; MCF 10A DNA re-replication, Hoechst nuclear intensity, 48 h; Potency, µM (series often up to 46.1 µM), hits mostly activators; actives 2.9% (n = 350,000); AID 624296, 2012; also: nearly all actives have a fitted effect of over 50% in size
Giardia kill: Small Molecules that selectively kill Giardia lamblia: qHTS; actives 0.15% (n = 340,000); AID 540267, 2011; Giardia lamblia trophozoite viability; activity change, % at 7.66 µM, hits read low; in the data active = activity change below about -80%; inconclusive = between about -30% and that limit;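 also: parasites exposed to compound for two days anaerobically before the ATP read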
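Luminescent ATP signal served as the viability read-out, measured 15-30 min after adding ATP detection reagent to trophozoites that had been incubated with compounds for 48 hrs at 37 deg C anaerobically at 100 cells/well.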
S-ASM inh: Inhibitors of Secretory Acid Sphingomyelinase (S-ASM): qHTS. Sphingomyelin phosphodiesterase (Homo sapiens), P17405. Potency, µM (series often up to 57.5 µM), most hits filed as inhibitors. actives 0.006% (n = 340,000). placental ASM, HMU-PC fluorogenic substrate, 60 min. AID 504937, 2011
Target sequence (P17405 47-631 limits assumed): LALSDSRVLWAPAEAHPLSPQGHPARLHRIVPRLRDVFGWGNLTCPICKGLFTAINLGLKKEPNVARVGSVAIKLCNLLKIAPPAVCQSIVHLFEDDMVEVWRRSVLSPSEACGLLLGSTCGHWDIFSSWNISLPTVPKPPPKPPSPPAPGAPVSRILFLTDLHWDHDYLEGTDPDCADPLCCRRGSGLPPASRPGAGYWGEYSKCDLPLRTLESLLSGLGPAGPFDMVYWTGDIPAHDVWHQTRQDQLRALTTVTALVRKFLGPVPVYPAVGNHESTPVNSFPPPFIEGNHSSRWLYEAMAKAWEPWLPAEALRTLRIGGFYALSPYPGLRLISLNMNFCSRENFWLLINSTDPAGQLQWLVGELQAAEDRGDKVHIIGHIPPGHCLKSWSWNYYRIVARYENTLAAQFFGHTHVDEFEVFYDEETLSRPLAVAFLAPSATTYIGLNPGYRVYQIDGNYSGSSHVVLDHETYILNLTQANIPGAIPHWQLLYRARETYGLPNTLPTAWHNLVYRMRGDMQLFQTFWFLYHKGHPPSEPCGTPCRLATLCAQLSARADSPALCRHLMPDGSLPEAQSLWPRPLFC
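Steps: dispense placental human ASM, pin compound, wait 10 min at room temperature, add HMU-PC0 substrate at 9 uM final, incubate 60 min at 37 °C, add stop solution raising pH to 10, read fluorescence.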
SW480 rerep: A quantitative high throughput screen for small molecules that induce DNA re-replication in SW480 colon adenocarcinoma cells. SW480 DNA re-replication, Hoechst DNA content imaging, 48 h. AID 624297, 2012. actives 1.8% (n = 340,000). Potency, µM (highest dose often 46.1 µM), actives largely listed as activators; also: nearly all actives have a fitted effect of over 55% in size
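Treated cells incubate 48 hr (37 C, 5% CO2), are stained 40 min with Hoechst, and nuclear fluorescence is enumerated; a rise in nuclei with high DNA signal marks re-replication.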
Numbers stand for hits; i = inactive; ? = inconclusive; nt = no result shown; ! = not confirmed by another sample. Rows were chosen to be rich in hits. Some 6.9% of all compounds tested hit in one or more screens of this group. Unless noted, calls follow the shape of the dose curve; as a rule, active = well fitted curve in the direction sought with a large enough effect; inconclusive = small, poorly fitted or top-dose-only effect, or another doubt; inactive = no such curve, though single readings can be large; an effect the other way counts as inactive or inconclusive.

SMILES | KB-V1 MDR tox | KB-3-1 tox | MCF10A rereplic | Giardia kill | S-ASM inh | SW480 rerep
COc1ccc(-c2ccnc(-c3ccncc3)n2)cc1 | i | ? | i | i | i | 21µM
CCCCCc1ccc(-c2ccc(OC)cc2)nc1 | i | i | i | i | i | i
CN1CCCC(CC2c3ccccc3Sc3ccccc32)C1 (centres undefined) | 18µM | i | i | i | i | i
O=S(=O)(Nc1cccc(C(F)(F)F)c1)c1ccc(-c2cnc(C3CC3)o2)cc1 | 8.2µM | 10.3µM | nt | nt | nt | nt
Cc1oc(-c2cccc(Cl)c2)nc1CS(=O)(=O)CC(=O)NC(C)CCc1ccccc1 (centres undefined) | i | i | nt | nt | nt | nt
CCOc1ccc(-c2nc(SCC(=O)NC3CCCC3)c(-c3ccccc3)[nH]2)cc1OC | i | i | nt | nt | nt | nt
Cc1nn(-c2ccccc2)c2sc(C(=O)N(CC(=O)NC(C)(C)C)Cc3ccco3)cc12 | ? | ? | 18.4µM | i | i | i
CC(C)(C)c1ccc(NC(=O)COC(=O)c2ccccc2OCC(=O)Nc2ccc(Br)cc2)cc1 | i | i | nt | nt | nt | nt
Cc1ccnc(Sc2ccc([N+](=O)[O-])cc2[N+](=O)[O-])n1 | ? | ? | ? | i | i | 12µM
C=C1C(=O)OC2C=C(CO)CCC=C(CO)CC(OC(=O)C(C)C)C12 (centres undefined) | i | ? | 10µM | i | i | ?
O=C(NCCNc1ccc([N+](=O)[O-])cc1C(F)(F)F)c1cccc(F)c1 | 18µM | ? | i | i | i | ?
COc1cccc(/C=C/c2cnc3ccccc3n2)c1OC | i | i | nt | nt | nt | nt
N#Cc1cccc(OC2=NS(=O)(=O)c3ccccc32)c1 | ? | i | nt | nt | nt | nt
CC(=O)c1ccc(N2C(=O)N(Cc3ccc(F)cc3)c3ccccc3S2(=O)=O)cc1 | i | i | nt | nt | nt | nt
COc1cccc(-c2nnc3n2N=C(C(C)(C)C)CS3)c1 | 21µM | ? | ? | i | i | ?
c1cncc(-c2nc(N3CCOCC3)c3ccccc3n2)c1 | ? | i | i | i | i | i
O=C(Oc1ccccc1/C=C\C(=O)c1cc2ccccc2o1)c1ccccc1 | i | i | ? | i | i | ?
COc1cccc(NC(=O)Cc2csc(COc3cccc(C)c3)n2)c1 | i | i | nt | nt | nt | nt
CC(=O)c1cnc2c(-c3ccccc3)cnn2c1C | 21µM | ? | i | i | i | i
COc1ccc(C2=Nn3c(nnc3-c3ccccc3OC)SC2)cc1OC | 1.2µM! | 0.013µM | 0.37µM | i | i | 0.37µM
CC1(C)N=C(N)N=C(N)N1CCCCc1ccccc1 | i | 1.5µM | i | i | i | i
CSCCC(NC(=O)COc1ccccc1)C(=O)NC1CCC(C)CC1 (centres undefined) | 8.2µM | i | i | i | i | i
Cc1ccc2c(C)c(C(=O)N(Cc3ccc(Cl)cc3)C3CCS(=O)(=O)C3)oc2c1 (centres undefined) | i | i | nt | nt | nt | nt
C[C@@H](CSc1ccccc1)CN1CC[C@H](C(C)(C)C)CCC1=O | 18.4µM! | ? | ? | i | i | i
CCNC(=S)N1CCN(C(=O)C(Cc2ccccc2)NC(C)=O)CC1 (centres undefined) | i | i | 0.65µM | i | i | i
O=C(Cn1ncc2c(=O)oc3ccccc3c21)NCc1ccccc1Cl | i | i | nt | nt | nt | nt
CC(=O)Nc1ccccc1OCC(=O)c1cc(C)n(Cc2cccs2)c1C | ? | 4.6µM | i | i | i | i
O=C(COc1cccnc1[N+](=O)[O-])NCc1cccs1 | i | i | ? | ? | i | i
COCCCNC(=S)N(CCO)Cc1cc2cc3c(cc2[nH]c1=O)OCO3 | i | i | ? | i | i | i

Source: PubChem (National Center for Advancing Translational Sciences (NCATS))
